Screening data deposited in PubChem by NMMLSC.
MEP2 TOR yeast: modulators of MEP2-GFP levels in yeast, primary screen, S. cerevisiae, multiplex flow cytometry, MLPCN library; S. cerevisiae MEP2-GFP strain, 3 h; 100% = DMSO control level; GFP response vs DMSO, % at 10 µM; hit rate 0.51% among 330,000; AID 2016, 2009;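 active means GFP response versus DMSO above a set limit, roughly screen mean plus 3 SD, cut at about 180% in these data; inconclusive means fewer than 70 cells counted for a yeast strain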;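 further: median GFP fluorescence of the barcode-gated MEP2-GFP cells per well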
CIT2 TOR yeast: modulators of CIT2-GFP expression in yeast, primary screen, S. cerevisiae, GFP fusion, multiplex flow cytometry, MLPCN library | hit rate 0.065% among 320,000 | GFP response vs DMSO, % at 10 µM | S. cerevisiae CIT2-GFP strain, 3 h; 100 means same as DMSO wells | AID 2029, 2009;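 active means GFP response relative to DMSO above a set limit, near the screen mean plus 3 SD, cut at about 150% in these data; inconclusive means Fewer than 70 cells measured for a yeast strain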;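 further: ratio of well median GFP fluorescence to mean of DMSO wells on the plate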
AGP1-GFP MLPCN: modulators of AGP1-GFP expression in yeast TOR pathway, primary screen, cell-based, multiplex flow cytometry, S. cerevisiae, MLPCN library | GFP response vs DMSO, % at 10 µM | hit rate 0.02% among 320,000 | 3 h; GFP as percent of DMSO wells;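 active means GFP response relative to DMSO above a set limit, near screen average plus 3 SD, cut at about 150% in these data; inconclusive means fewer than 70 cells counted for the yeast strain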;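 further: median GFP channel fluorescence of the gated AGP1 strain per well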
LAP4-GFP MLPCN: modulators of LAP4-GFP expression in yeast, primary screen, S. cerevisiae, multiplex flow cytometry, MLPCN library; 3 h; median GFP as percent of DMSO wells; GFP response vs DMSO, % at 10 µM; hit rate 0.34% among 320,000;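 active means GFP response vs DMSO above a set limit, about the screen mean plus 3 SD, cut at about 150% in these data; inconclusive means under 70 cell events counted for the yeast strain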
RPL19A TOR yeast: RPL19A-GFP expression modulators in yeast, primary screen, cell-based, S. cerevisiae, multiplex flow cytometry, MLPCN. S. cerevisiae RPL19A-GFP strain, 3 h; stronger effect = lower value. percent response vs DMSO, % at 10 µM. hit rate 0.3% among 330,000;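 active means percent response vs DMSO below 50%; inconclusive means fewer than 70 events counted for the yeast strain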;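 further: median channel GFP fluorescence of the barcoded RPL19A-GFP strain; ratio of sample median GFP to plate DMSO average so 100% = DMSO; lower means less RPL19A-GFP as with rapamycin TOR inhibition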
An asterisk follows results filed as active; i = inactive; ? = inconclusive; / = no result shown; + = active, no number; [ ] = remark or other dose. Compounds with a hit are over-represented: about 0.92% of the library has one in this group of screens.

SMILES	MEP2 TOR yeast	CIT2 TOR yeast	AGP1-GFP MLPCN	LAP4-GFP MLPCN	RPL19A TOR yeast
Cc1ccc(N/N=C2\CS(=O)(=O)N(C)c3ccsc32)cc1	97	92	97	117	101
COc1ccc(CCC(=O)N2CCCc3ccccc32)cc1	649*[may fluoresce violet]	?	?	73	50
CCN(CC)S(=O)(=O)c1ccc(C(=O)N(c2ccc(C)cc2)C2C=CS(=O)(=O)C2)cc1 (stereo unspecified)	160	?	?	62	41*[may fluoresce violet]
FC(F)(F)c1ccnc(Sc2n[nH]c(C(F)(F)F)n2)c1	100	108	102	112	99
CN(C)CCCN1C(=O)C(=O)/C(=C(/O)c2ccncc2)C1c1ccccc1 (stereo unspecified)	288*[may fluoresce violet]	?	?	103	46*[may fluoresce violet]
O=C(Nc1ccc(S(=O)(=O)N2CCCC2)cc1)c1ccc(CN2CCOCC2)cc1	483*[may fluoresce violet]	?	19	105	58
N=C1S/C(=C\c2ccco2)C(=O)N1c1ccc2c(c1)OCO2	92	94	100	105	100
C=CCNC(=O)/C(=C\c1ccc(OC)cc1)NC(=O)c1ccc([N+](=O)[O-])cc1	144	158*	109	112	113
Cc1cc2cc3c(cc2nc1SCC(=O)N1CCOCC1)OCO3	294*[may fluoresce violet]	?	22	99	60
COc1cc(NC(=O)C2CCCCC2)c(OC)cc1NC(=O)CN1CCCCC1	249*[may fluoresce violet]	?	?	84	58
COCCCNC(=O)c1c(N)n(-c2ccccc2)c2nc3ccccc3nc12	106	/	/	/	93
NC(=O)C1CCN(c2cc(N3CCOCC3)ccc2[N+](=O)[O-])CC1	101	96	104	111	97
O=C(NCc1ccccn1)c1cc(Cl)ccc1OCc1ccccc1	104	92	91	96	102
Cc1nonc1NCn1nnc2ccccc21	96	108	100	96	102
COc1ccccc1N1CCN(CC(O)c2ccccc2)CC1 (stereo unspecified)	290*[may fluoresce violet]	?	?	79	46*[may fluoresce violet]
O=C(NCCOc1ccccc1)c1cc2ccccc2o1	110	101	104	118	108
O=C(CSc1ccc(Cl)cc1)NC(=O)c1ccccc1	105	91	105	102	104
O=C(O)c1cccc(NS(=O)(=O)c2cc(S(=O)(=O)c3ccc(Cl)cc3)ccc2Cl)c1	104	101	104	91	106
COc1ccccc1CNC(=O)C1CCN(S(=O)(=O)c2ccc(-n3cnnn3)cc2)CC1	609*[may fluoresce violet]	?	?	89	61
COC(=O)c1ccccc1NC(=O)c1cc(-c2ccco2)on1	214*[may fluoresce violet]	?	?	74	52
O=C(Cn1cnc2ccccc2c1=O)c1cccs1	97	98	93	94	93
CC1(C)CNC(=O)c2sc(N3CCCCC3)nc2C1	98	100	98	96	95
CCOc1ccc(NC(=O)C2CCN(C(=O)C3CC(=O)N(c4ccc(C)cc4)C3)CC2)cc1 (stereo unspecified)	99	96	92	102	95
Cc1ccc(C(=O)/C=C/c2ccc(Br)cc2)o1	98	97	99	112	96
COc1cc(/C=C2\N=C(C)OC2=O)cc(Cl)c1OC(C)=O	110	109	94	110	110
SMILES	MEP2 TOR yeast	CIT2 TOR yeast	AGP1-GFP MLPCN	LAP4-GFP MLPCN	RPL19A TOR yeast
CN1CCN(c2ccccc2NC(=O)c2cc3ccccc3o2)CC1	112	100	105	115	102
COC(=O)c1ccccc1-c1c2ccc(=N)cc-2oc2cc(N)ccc12	+[may fluoresce green]	+[may fluoresce green]	666*[may fluoresce green]	+[may fluoresce green]	625
O=C(/C=C/c1ccc(Cl)cc1)c1ccc([N+](=O)[O-])o1	279*[may fluoresce violet]	?	?	60	42*[may fluoresce violet]
Cc1cc(C)cc(C(=O)N2CCC3(CC2)NCCc2[nH]cnc23)c1	99	95	96	97	99
O=S(=O)(c1ccc(NC(=S)N/N=C/c2cccc(Oc3ccccc3)c2)cc1)N1CCOCC1	165	170*	111	127	113
CCC[n+]1c2ccccc2cc2ccccc21	139	?	16	103	83
Cc1noc(C)c1C(=O)Nc1nnc(-c2ccccc2)s1	231*[may fluoresce violet]	?	21	104	55
CCOc1ccc(NC(=O)NCCCN2CCCC2)cc1	251*[may fluoresce violet]	?	?	95	39*[may fluoresce violet]
O=C(NC1CCCCC1)c1ccc(N2CCCC2=O)cc1	322*[may fluoresce violet]	/	?	91	30*[may fluoresce violet]
O=c1oc2cc(O)c(Cl)cc2c2ccccc12	93	82	74	94	92
COC(=O)c1sccc1N/N=C/c1cccc(Oc2ccccc2)c1	103	94	96	95	98
O=C(CN1C(=O)S/C(=C\c2ccc(F)cc2)C1=O)NCCCn1ccnc1	154	?	13	62	18*[may fluoresce violet]
COc1ccc(CCNC(=O)C(=O)NCc2ccc(Cl)cc2)cc1OC	106	94	97	98	102
COC(=O)c1c(N)n(-c2ccc(NC(C)=O)cc2)c2nc3ccccc3nc12	365*[may fluoresce violet]	?	?	85	42*[may fluoresce violet]
Cc1cccc(N=c2oc3cc(O)ccc3cc2C(N)=O)c1	124	95	97	102	40*
CCCC[n+]1c2ccccc2cc2ccccc21	234*[may fluoresce violet]	?	20	105	61
O=[N+]([O-])c1cc2cccnc2c2ncccc12	102	102	104	109	102
CCN(CC)C(=O)c1ccc(-c2cccs2)s1	73	52	72	184*	85
CCC1(c2ccc(F)cc2)NC(=O)N(CC(=O)N(C)C2CCS(=O)(=O)C2)C1=O (stereo unspecified)	100	111	105	101	100
O=C(Nc1ccc(Cn2nnc3ccccc32)cc1)c1ccco1	294*[may fluoresce violet]	?	?	77	14*[may fluoresce violet]
Cc1cccn2c(=O)c3cc(C#N)c(=NC(=O)c4ccccc4)n(Cc4ccco4)c3nc12	257*[may fluoresce violet]	?	22	96	44*[may fluoresce violet]
Cc1ccc(NN2C(=O)C=CC2=O)cc1	102	99	105	96	104
CCN1C(=O)[C@H]2[C@@H](c3ccc(-c4ccc(Cl)c(Cl)c4)c(OC)c3)N3CCCC[C@@]3(C(=O)OC)[C@H]2C1=O	98	105	100	100	95
